Experiment [1] in a line: qHTS assay to identify aromatase inhibitors - cell viability counter screen (AID 743084;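 further: cells stimulated with testosterone during compound exposure; nearly all actives have a fitted effect of over 55% in size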; further: potency means the concentration at half of the fitted maximal effect). (In general: In qHTS, concentration-response curves come from the screen itself.)
The nature of experiment [2]: qHTS assay to identify small molecule that activate the aryl hydrocarbon receptor (AhR) signaling pathway - cell viability counter screen (AID 743086).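 Further: HepG2 liver cells carrying the AhR DRE luciferase reporter; series mostly up to about 70 µM; nearly all actives have a fitted effect of over 45% in size.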 An outline of the steps: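 HepG2-AhR-luc (HG2L7.5c1) cells, 4000/well, treated 24 h at 37 C with compound; viability measured as CellTiter-Fluor fluorescence after 30 min in the same wells as the luciferase read.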
Experiment [3] has as its target Peroxisome proliferator-activated receptor gamma (Homo sapiens) (UniProt P37231). Nature of the experiment: qHTS assay to identify small molecule agonists of the peroxisome proliferator-activated receptor gamma (PPARg) signaling pathway (AID 743094; active means well fitted activation curve with a large enough effect in the signal ratio in the repeat runs, not every such curve was filed as active; the % refers to the signal ratio). An outline of the steps: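 HEK293H PPARg-bla cells, 5 h settle at 37C/5% CO2; compound (DMSO) 17 h, 37C; B/G FRET substrate 1 h RT; fluorescence intensity read-out. qHTS format.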

Experiment [4] shares this target. Put plainly: qHTS assay to identify small molecule antagonists of the peroxisome proliferator-activated receptor gamma (PPARg) signaling pathway (AID 743191; calls by dose curve; further: series mostly up to about 63 µM; nearly all actives have a fitted effect of over 30% in size). An outline of the steps: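 GeneBLAzer PPARg UAS-bla HEK293H cells, 5 h post-plating, exposed to compounds 17 h at 37C. LiveBLAzer B/G FRET substrate added for 1 h at room temperature; beta-lactamase reporter read by fluorescence intensity.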

A short description of experiment [5]: qHTS assay for small molecule agonists of the antioxidant response element (ARE) signaling pathway (AID 743202; active means well fitted activation curve with a large enough effect in the signal ratio in the repeat runs, not every such curve was filed as active; the % refers to the signal ratio; further: potency means the concentration at half of the fitted maximal effect). An outline of the steps: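 HepG2 ARE-bla cells; 16 h treatment at 37 C; FRET-based beta-lactamase fluorescence read after 2 h substrate incubation at room temperature.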
Experiment [6] is described as follows: qHTS assay for small molecule agonists of the antioxidant response element (ARE) signaling pathway - cell viability counter screen (AID 743203; calls by dose curve; further: nearly all actives have a fitted effect of over 55% in size; further: potency means the concentration at half of the fitted maximal effect). An outline of the steps:
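Luminescence read-out (CellTiter-Glo, 30 min at room temperature) measured cell viability in the same wells as the ARE beta-lactamase reporter. HepG2 ARE-bla cells were treated with compounds for 16 hrs at 37C/5% CO2.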

Experiment [7] in a line: qHTS assay for small molecule activators of the heat shock response signaling pathway - cell viability counter screen (AID 743209). Further: nearly all actives have a fitted effect of over 50% in size. Further: potency means the concentration at half of the fitted maximal effect. The method, boiled down:
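HSE-bla HeLa; 1500 cells/well; overnight 37 C, 5% CO2; compound 5 h 37 C; LiveBLAzer B/G substrate 2.5 h RT; CellTiter-Glo 30 min RT; luminescence.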

A short description of experiment [8]: qHTS assay for small molecule activators of the heat shock response signaling pathway (AID 743210; active means well fitted activation curve with a large enough effect in the signal ratio in the repeat runs, with a control signal flat, not every such curve was filed as active; the % refers to the signal ratio;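 further: HeLa cells with beta-lactamase reporter driven by heat shock elements; series mostly up to about 63 µM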). An outline of the steps:
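Following overnight attachment, HSE-bla HeLa cells received test compounds for 5 h at 37 C; beta-lactamase activity was then detected via FRET substrate fluorescence.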

Experiment [9] is described as follows: qHTS assay to identify small molecule agonists of the peroxisome proliferator-activated receptor delta (PPARd) signaling pathway - cell viability counter screen (AID 743211). Further: nearly all actives have a fitted effect of over 55% in size. Further: potency means the concentration at half of the fitted maximal effect. An outline of the steps:
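Tox21 library compounds, delivered in DMSO, were incubated 17 h with PPARd-bla HEK293H cells; cytotoxicity was taken from CellTiter-Glo luminescence read 30 min after reagent addition.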

Experiment [10] can be described thus: qHTS assay to identify small molecule antagonists of the peroxisome proliferator-activated receptor delta (PPARd) signaling pathway - cell viability counter screen (AID 743213). Further: nearly all actives have a fitted effect of over 50% in size. Further: potency means the concentration at half of the fitted maximal effect. An outline of the steps: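 HEK293H cells with the PPARd UAS-bla reporter, co-treated 17 h at 37 C with compounds and L165041 (300 nM final), were lysed with CellTiter-Glo. Luminescence indicated viable cell content.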

Experiment [11] in a line: qHTS assay to identify small molecule agonists of the farnesoid-X-receptor (FXR) signaling pathway - cell viability counter screen (AID 743218). Further: nearly all actives have a fitted effect of over 45% in size. Further: potency means the concentration at half of the fitted maximal effect. An outline of the steps: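 Luminescence from CellTiter-Glo, read after 30 min at RT, reports viability of GeneBLAzer FXR-UAS-bla HEK 293T cells treated 16 h with compounds in the wells used for the beta-lactamase reporter.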
Experiment [12] in a line: qHTS assay to identify small molecule antagonists of the farnesoid-X-receptor (FXR) signaling pathway - cell viability counter screen (AID 743221; active means well fitted cell-killing curve with a large enough effect in the repeat runs, not every such curve was filed as active; further: nearly all actives have a fitted effect of over 50% in size; further: potency means the concentration at half of the fitted maximal effect). The method, boiled down: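 Cytotoxicity is taken from ATP luminescence (CellTiter-Glo, 30 min, room temperature) in FXR-bla HEK 293T cells previously incubated 16 h at 37 C with compound and chenodeoxycholic acid at 50 uM final.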

Experiment [13] has as its target Vitamin D3 receptor (Homo sapiens) (UniProt P11473). Put plainly: qHTS assay to identify small molecule agonists of the vitamin D receptor (VDR) signaling pathway (AID 743222; calls by dose curve). The method, boiled down:
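Beta-lactamase reporter readout (LiveBLAzer B/G FRET, 2 h RT) in VDR-bla cells after 16 h compound treatment at 37C, 5% CO2; cells pre-incubated 4 h before pin transfer of DMSO solutions.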

Experiment [14] has the same target. Put plainly: qHTS assay to identify small molecule antagonists of the vitamin D receptor (VDR) signaling pathway (AID 743223; active means well fitted inhibition curve with a large enough effect in the signal ratio in the repeat runs, not every such curve was filed as active; the % refers to the signal ratio). The method, boiled down:
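Quantitative HTS in VDR-bla reporter cells stimulated with 1alpha,25-dihydroxyvitamin D3, 3 nM final. Compound exposure 16 h, 37C, 5% CO2. Read-out: beta-lactamase FRET substrate fluorescence, 2 h RT.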

The target of experiment [15] is Aryl hydrocarbon receptor (Homo sapiens) (UniProt P35869). Nature of the experiment: qHTS assay to identify small molecule that activate the aryl hydrocarbon receptor (AhR) signaling pathway (AID 743085). Further: nearly all actives have a fitted effect of over 15% in size. Further: potency means the concentration at half of the fitted maximal effect.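 On activation: HG2L7.5c1 human HepG2 liver cells with stably integrated DRE-driven firefly reporter; series mostly up to about 70 µM.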 An outline of the steps: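 A multiplexed format paired cell viability (CellTiter-Fluor fluorescence) with AhR-dependent luciferase output (ONE-Glo luminescence) in the same wells of HepG2 DRE-luc cells after 24 h compound exposure at 37C.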

Experiment [16] is described as follows: qHTS assay to identify small molecule antagonists of the peroxisome proliferator-activated receptor gamma (PPARg) signaling pathway - cell viability counter screen (AID 743194). Further: nearly all actives have a fitted effect of over 55% in size. Further: potency means the concentration at half of the fitted maximal effect. The settings on record: Potency: co-treated with 50 nM rosiglitazone unless noted. An outline of the steps: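 Cytotoxicity counter screen in PPARg-bla HEK293H cells, same wells as reporter assay. Compounds plus 50 nM rosiglitazone (final) for 17 h at 37 C, then viability read by CellTiter-Glo luminescence.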

For experiment [17], the target named is Peroxisome proliferator-activated receptor delta (Homo sapiens) (UniProt Q03181). Put plainly: qHTS assay to identify small molecule agonists of the peroxisome proliferator-activated receptor delta (PPARd) signaling pathway (AID 743212; calls by dose curve). An outline of the steps: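 Tox21 library screened in GeneBLAzer PPARd UAS-bla HEK293H cells. After compound treatment at 37 C, a FRET-based beta-lactamase substrate was applied for 2 h and fluorescence recorded.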

Experiment [18] addresses Bile acid receptor (Homo sapiens) (UniProt Q96RI1). Put plainly: qHTS assay to identify small molecule antagonists of the farnesoid-X-receptor (FXR) signaling pathway (AID 743217; active means well fitted inhibition curve with a large enough effect in the signal ratio in the repeat runs, not every such curve was filed as active; the % refers to the signal ratio). An outline of the steps:
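Read-out: beta-lactamase FRET fluorescence (LiveBLAzer B/G substrate, 2 h, room temperature) in GeneBLAzer FXR-UAS-bla HEK 293T cells. Compounds were co-dosed with 50 uM chenodeoxycholic acid (final) and incubated 16 h at 37 °C.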

Experiment [19] shares this target. Put plainly: qHTS assay to identify small molecule agonists of the farnesoid-X-receptor (FXR) signaling pathway (AID 743220; active means well fitted activation curve with a large enough effect in the signal ratio in the repeat runs, not every such curve was filed as active; the % refers to the signal ratio). An outline of the steps:
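FXR-UAS-bla HEK 293T cells carrying a UAS-driven beta-lactamase reporter were plated for 5 h at 37C/5% CO2, then exposed to DMSO-dissolved Tox21 10K compounds for 16 h at 37C. A LiveBLAzer B/G FRET substrate was loaded for 2 h at room temperature before fluorescence reading.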

The target of experiment [20] is Peroxisome proliferator-activated receptor delta (Homo sapiens) (UniProt Q03181). Nature of the experiment: qHTS assay to identify small molecule antagonists of the peroxisome proliferator-activated receptor delta (PPARd) signaling pathway (AID 743215; active means well fitted inhibition curve with a large enough effect in the signal ratio in the repeat runs, not every such curve was filed as active; the % refers to the signal ratio;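 further: cells stimulated with agonist L165041 at 300 nM final during compound exposure; series mostly up to about 62 µM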). An outline of the steps: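 HEK293H GeneBLAzer PPARd UAS-bla reporter cells; cpd + L165041 300 nM final, 17 h 37 C; LiveBLAzer B/G FRET substrate 2 h RT; fluorescence intensity read-out. Antagonist mode.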

“And” between values parts separate entries of the source, which are not always exact repeats. Equal entries are not always repeated. Records with an inconclusive call do not appear. Some structures have more than one record in an assay (separate samples or runs), and their calls can disagree. The source made the active and inactive calls. Unless noted, the call rests on the fitted dose curve; in most records, active means well fitted curve in the direction sought with a large enough effect in the repeat runs; inconclusive means weak or mixed curves; inactive means no such curve, though single readings can be large; an effect the other way counts as inactive or inconclusive.

Peroxisome proliferator-activated receptor gamma (Homo sapiens), sequence (P37231 whole entry, looked up): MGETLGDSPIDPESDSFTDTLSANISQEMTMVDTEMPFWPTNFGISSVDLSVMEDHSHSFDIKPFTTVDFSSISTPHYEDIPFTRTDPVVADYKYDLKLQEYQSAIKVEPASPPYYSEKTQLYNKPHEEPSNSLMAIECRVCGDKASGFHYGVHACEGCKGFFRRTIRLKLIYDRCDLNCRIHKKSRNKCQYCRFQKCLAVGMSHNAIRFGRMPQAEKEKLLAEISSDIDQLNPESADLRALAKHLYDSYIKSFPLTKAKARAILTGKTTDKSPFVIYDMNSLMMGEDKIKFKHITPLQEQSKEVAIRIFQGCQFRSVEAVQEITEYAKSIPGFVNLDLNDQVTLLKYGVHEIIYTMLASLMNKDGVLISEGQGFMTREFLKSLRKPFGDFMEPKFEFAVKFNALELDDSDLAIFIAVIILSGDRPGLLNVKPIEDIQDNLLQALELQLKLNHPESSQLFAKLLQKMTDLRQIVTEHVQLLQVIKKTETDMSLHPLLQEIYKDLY
Vitamin D3 receptor (Homo sapiens), sequence (P11473 whole entry, looked up): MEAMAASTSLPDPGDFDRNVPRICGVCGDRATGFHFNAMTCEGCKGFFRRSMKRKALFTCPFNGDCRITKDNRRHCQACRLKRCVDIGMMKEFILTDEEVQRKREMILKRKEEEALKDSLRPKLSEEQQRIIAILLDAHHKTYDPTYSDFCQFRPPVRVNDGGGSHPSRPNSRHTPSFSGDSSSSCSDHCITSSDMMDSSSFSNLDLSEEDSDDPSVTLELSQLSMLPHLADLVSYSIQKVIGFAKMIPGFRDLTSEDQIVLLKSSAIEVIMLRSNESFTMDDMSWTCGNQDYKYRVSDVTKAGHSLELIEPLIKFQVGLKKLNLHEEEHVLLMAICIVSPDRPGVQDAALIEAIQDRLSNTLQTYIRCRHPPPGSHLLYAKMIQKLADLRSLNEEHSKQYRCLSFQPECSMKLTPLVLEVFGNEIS
Peroxisome proliferator-activated receptor delta (Homo sapiens), sequence (Q03181 whole entry, looked up): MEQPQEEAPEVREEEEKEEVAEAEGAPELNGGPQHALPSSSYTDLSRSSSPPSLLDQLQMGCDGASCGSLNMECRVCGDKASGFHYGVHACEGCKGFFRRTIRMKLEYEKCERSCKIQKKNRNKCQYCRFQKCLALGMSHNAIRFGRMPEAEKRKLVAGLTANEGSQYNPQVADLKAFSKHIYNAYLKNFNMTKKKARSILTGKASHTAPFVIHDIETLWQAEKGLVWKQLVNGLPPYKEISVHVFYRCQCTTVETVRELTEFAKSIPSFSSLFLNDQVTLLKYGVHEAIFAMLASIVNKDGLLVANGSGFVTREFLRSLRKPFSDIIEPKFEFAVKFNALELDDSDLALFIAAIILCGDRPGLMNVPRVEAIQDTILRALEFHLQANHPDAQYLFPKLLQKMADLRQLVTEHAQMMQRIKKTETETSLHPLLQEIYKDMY
Aryl hydrocarbon receptor (Homo sapiens), sequence (P35869 whole entry, looked up): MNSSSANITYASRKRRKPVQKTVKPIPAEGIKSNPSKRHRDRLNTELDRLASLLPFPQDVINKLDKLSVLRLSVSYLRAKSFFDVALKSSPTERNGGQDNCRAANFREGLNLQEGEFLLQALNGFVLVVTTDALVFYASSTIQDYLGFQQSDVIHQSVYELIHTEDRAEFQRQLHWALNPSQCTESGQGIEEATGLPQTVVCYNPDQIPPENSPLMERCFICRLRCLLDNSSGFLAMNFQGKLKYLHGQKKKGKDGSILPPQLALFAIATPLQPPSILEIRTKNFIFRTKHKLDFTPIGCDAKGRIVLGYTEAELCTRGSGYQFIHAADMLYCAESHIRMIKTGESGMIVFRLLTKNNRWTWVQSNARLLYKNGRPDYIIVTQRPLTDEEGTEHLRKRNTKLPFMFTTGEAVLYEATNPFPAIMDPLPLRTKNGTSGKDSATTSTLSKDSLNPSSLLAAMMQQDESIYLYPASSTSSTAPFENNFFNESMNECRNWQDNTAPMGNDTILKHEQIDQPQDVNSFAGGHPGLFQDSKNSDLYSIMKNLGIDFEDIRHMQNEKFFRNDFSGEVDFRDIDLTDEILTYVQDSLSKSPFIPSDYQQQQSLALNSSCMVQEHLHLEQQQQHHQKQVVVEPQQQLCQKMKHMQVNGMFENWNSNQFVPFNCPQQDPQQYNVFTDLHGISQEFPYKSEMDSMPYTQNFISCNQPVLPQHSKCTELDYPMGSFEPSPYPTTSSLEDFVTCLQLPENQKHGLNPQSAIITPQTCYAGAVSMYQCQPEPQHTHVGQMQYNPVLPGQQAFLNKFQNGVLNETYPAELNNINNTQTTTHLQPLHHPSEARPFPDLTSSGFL
Bile acid receptor (Homo sapiens), sequence (Q96RI1 whole entry, looked up): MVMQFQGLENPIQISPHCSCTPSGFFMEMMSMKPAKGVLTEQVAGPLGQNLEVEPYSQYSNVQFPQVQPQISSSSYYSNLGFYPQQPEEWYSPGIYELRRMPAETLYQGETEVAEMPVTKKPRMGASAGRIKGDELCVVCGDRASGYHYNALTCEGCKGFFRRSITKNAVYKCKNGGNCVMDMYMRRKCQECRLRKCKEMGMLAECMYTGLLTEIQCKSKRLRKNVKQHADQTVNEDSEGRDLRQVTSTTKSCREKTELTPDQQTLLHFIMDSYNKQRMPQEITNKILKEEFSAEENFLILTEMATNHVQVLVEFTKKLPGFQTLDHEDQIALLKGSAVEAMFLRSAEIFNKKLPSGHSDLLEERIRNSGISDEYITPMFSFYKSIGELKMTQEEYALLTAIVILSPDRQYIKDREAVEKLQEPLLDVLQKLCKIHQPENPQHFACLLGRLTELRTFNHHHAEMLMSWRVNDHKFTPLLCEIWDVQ

As to `O=C(O)CCl`, the Potency result in experiment [1], in experiment [2], in experiment [4], in experiment [5], in experiment [6] and in experiment [7] was “inactive” in each case. In addition, the Potency entry in [9], in experiment [10], in experiment [11], in [12] and in experiment [14] was “inactive” each time. The compound was classed as inactive in experiment [3], in experiment [8] and in experiment [13].

In the case of `CCCC[N+]1(C)CCCC1`, the Potency result in experiment [1], in experiment [5], in experiment [6], in experiment [7], in experiment [9] and in experiment [10] was “inactive” throughout. Also, the Potency entry in experiment [11] and in [12] was “inactive” each time. The outcome in experiment [8] was inactive.

Turning to `N#CS`, the Potency entry in [1], in experiment [15], in experiment [16], in [5], in experiment [6] and in [7] was “inactive” throughout. Besides, the Potency result in [9], in experiment [10], in [11], in experiment [12] and in [14] was “inactive” throughout. In addition, the result in experiment [8] and in [13] was inactive.

Regarding `C=CCOC(Cn1ccnc1)c1ccc(Cl)cc1Cl` (stereo not drawn), the Potency entry in experiment [1], in experiment [4], in experiment [6], in experiment [7], in [10] and in experiment [11] was “inactive” in each case. Moreover, the Potency result in [12] and in [14] was “inactive” each time. For the same compound, the call in [3] and in [13] was inactive. Besides, the Potency in experiment [9] is 49 µM (active) and inactive.

Regarding `CCCCCCCCCCCCCC[P+](CCCCCC)(CCCCCC)CCCCCC`, the Potency in experiment [1] was 24.4 µM (active) and 12.3 µM (active); in [16] it was 24.7 µM (active) and 7.82 µM (active) and 2.45 µM (active); in experiment [6], 24.4 µM (active) and 15.5 µM (active) and inactive; in experiment [7], 6.19 µM (active) and 7.82 µM (active); in experiment [9], 7.8 µM (active) and 2.47 µM (active) and 61.6 nM (active); in experiment [10], 15.6 µM (active) and 3.92 µM (active). For the same compound, the Potency is 13.9 µM (active) and 24.7 µM (active) and inactive in experiment [11]; 22 µM (active) and 15.6 µM (active) and inactive in [12]. For the same compound, the Potency entry in experiment [15], in experiment [5] and in [18] was “inactive” in each case. In addition, the call in experiment [8], in [17] and in [19] was inactive.

For the compound `CCC[N+]1(C)CCCC1`, the Potency result in experiment [2], in experiment [5], in experiment [6], in experiment [7], in experiment [9] and in experiment [10] was “inactive” in each case. Moreover, the Potency result in experiment [11] and in experiment [12] was “inactive” each time. The compound was classed as inactive in [8], in experiment [17] and in [20].

Take `CCOP(=S)(OCC)Oc1ccc2c(C)c(Cl)c(=O)oc2c1`: the Potency result in [1], in experiment [16], in [5], in experiment [6], in [7] and in [9] was “inactive” throughout. In addition, the Potency result in experiment [10], in experiment [11] and in experiment [12] was “inactive” each time. The Potency in experiment [15] is 596 nM (active) and 98 nM (active). Besides, the call in experiment [3], in [8], in [17] and in [20] was inactive.

On to `CCCC[n+]1ccc(C)cc1`, for which the Potency entry in experiment [1], in [6], in [11] and in experiment [12] was “inactive” throughout. The Potency in experiment [5] was 3.91 µM (active) and 4.33 µM (active) and inactive; in [7], 54.7 µM (active) and inactive; in experiment [9], “inactive and 48.7 µM (active)”; in experiment [10], “inactive and 43.4 µM (active)”. Besides, the result in [8] was inactive.

As to `C[C@]12CCC(=O)C=C1CC[C@@H]1[C@@H]2CC[C@]2(C)C(=O)CC[C@@H]12`, the Potency entry in experiment [1], in experiment [15], in experiment [6], in experiment [7], in [9] and in experiment [10] was “inactive” throughout. Further, the Potency entry in [18], in experiment [11] and in experiment [12] was “inactive” in each case. In addition, the result in experiment [3], in experiment [8], in experiment [17] and in experiment [19] was inactive.

The record behind these values is PubChem BioAssay (Tox21).
